These results are taken from PubChem BioAssay (NCI).

Several values for one entry are separate records, joined by “and”; a condition that tells them apart may be missing. Equal entries are not always repeated. Compounds without any hit were thinned out: in the full panel of roughly 83,000, 20% have a hit.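 The endpoint reported here, percent growth, reads 100 for growth as untreated, 0 for no net growth and -100 for all cells dead.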 Activity calls are given as the source filed them. The calls were made as follows: active = growth percent below 10; inactive = the rest.

The experiment concerns MDA-MB-468 breast. Nature of the experiment: NCI-60 one-dose screen, 48 h (100 = growth as untreated, 0 = no growth, -100 = all killed). The settings on record: 10 µM unless noted.
`COc1cc(Cn2c(SCCC(=O)Nc3ccc(F)cc3)nc3ccccc3c2=O)cc(OC)c1OC`: the growth was 88.1% (inactive).

On to `COc1ccc2[nH]c(=O)c(/C=C/C(=O)/C=C/c3ccc(O)c(OC)c3)cc2c1`, for which the growth is -32.1% (active).

In the case of `COc1cccc(/C=N/C(=S)NC2(C)C3CCC(C3)C2(C)C)c1O` (stereo not given), the growth is 57% (inactive).

For `COc1cc2c(cc1OC)C(Sc1ccc(Cl)cc1)c1c(nc(N)c(C#N)c1N)O2` (stereo not given), the growth was -23.6% (active).

For the compound `Cc1ccc(C(C)C)c(O)c1NC(=O)OC(C)C`, the growth was 97.5% (inactive).

Regarding `C[C@@H](C(=O)O)c1ccc2c3cc(Cl)ccc3n(Cc3cc(=O)oc4ccc(Cl)cc34)c2c1`, the growth is 113% (inactive).

For the compound `CC(=O)/C(=C/c1ccc([N+](=O)[O-])cc1)C(=O)c1ccccc1`, the growth was 114% (inactive).

Regarding `N#C/C(=C\c1cccc2c1OCO2)C(=O)Nc1sc2c(c1C#N)CCCC2`, the growth was 100% (inactive).

With `Cc1cccc(NC(=O)CCc2ccc(N3C(N)=NC(N)=NC3(C)C)cc2)c1`, the growth was 39.9% (inactive).

`COc1ccc(Cn2cc3c(c2-c2cc(OC)c(OC)c(OC)c2)CCc2cnoc2-3)cc1`: the growth was 4.09% (active).

With `COc1cc(CNC(=O)CCCC/C=C/C(C)C)ccc1O`, the growth was 94.6% (inactive) and 98.5% (inactive).

`O=C(O)COc1ccc(-c2cssc2=S)cc1`: the growth was 99.5% (inactive).

With `O=C(O)c1ccc(-c2nn(-c3ccc(C(=O)O)cc3)cc2/C=N/Nc2c(F)c(F)cc(F)c2F)cc1`, the growth is 117% (inactive).

In the case of `CCOC(=O)/C(C#N)=C(/CC)OCC`, the growth was 113% (inactive).

`CCN(CC)S(=O)(=O)c1ccc(S(=O)(=O)N2CCC[C@@H](C(=O)N3CCN(c4nc(C(C)C)no4)CC3)C2)cc1`: the growth is 12.4% (inactive).
